From PubChem BioAssay AID651692 (Broad Institute, 2012)
Potency and affinity values are given separately. A number with no mark means an inactive call.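 The calls were made as follows: active = fitted half-maximal concentration for loss of cell signal no higher than twice the top valid tested concentration; inconclusive = flat curve at 30 to 70% inhibition, or poor fit; inactive = flat within 30%, signal rise, or potency above limit.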

Assay: cytotoxicity toward MDA-MB-231 breast cancer cells – cell-based, CellTiter-Glo luminescence, cherry-pick, cytotoxicity control for RAD54 inhibitor project, dose response (AID 651692);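 also: 0% = median of sample compound wells and -100% = staurosporine control wells; more negative values mean stronger loss of viable cell signal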
Details: MDA-MB-231 viability, 24 h; series mostly up to 26 µM; activity change, negative = growth inhibition: at the top concentration

| Compound | activity change, negative = growth inhibition |
| --- | --- |
| Cc1ccnc(SCC(=O)Nc2sc3c(c2C#N)CCC(C(C)(C)C)C3)n1 (stereo not given) | 2.74% |
| CCN(CC)CCCNc1nc2cc(OC)c(OC)cc2c2nc(-c3cccnc3)nn12 | 9.47% |
| COc1ccc2cc3cc(C(=O)NCCCN4CCOCC4)oc3nc2c1 | 17.1% |
| NNC(=O)c1oc2nc(-c3cccs3)cc(-c3ccco3)c2c1N | 1.61% |
| CCC(=O)N(Cc1cc2cc(OC)ccc2[nH]c1=O)c1cc(C)ccc1C | 4.92% |
| CCOC(=O)c1[nH]c2cc3c(cc2c1CCCN1C(=O)c2ccccc2C1=O)OCCO3 | -4.26% |
| CN(C)CCCN1C(=O)c2cccc3cccc(c23)C1=O | 10.8% |
| CCN1CCc2c(sc(NC(=O)c3ccc(C(=O)c4ccccc4)cc3)c2C(N)=O)C1 | -14.2% |
| CN(C)CCCNc1c2ccccc2nc2ccccc12 | 8.41% |
| COc1cccc(-c2cc3nc(NCCCN(C)C)n(C)c(=O)c3s2)c1 | -0.818% |
| Cc1c(CN(C)C)c2c(n1C)C(=O)c1ccc(Br)cc1-2 | -0.638% |
| CN(C)CCNC(=O)c1c(NC(=O)c2ccccc2)sc2c1CCCC2 | 0.703% |
| CN(C)CCCNc1nc2cc(-c3ccccc3)sc2c(=O)n1C | -7.78% |
| COc1ccc(Nc2c3ccccc3nc3ccccc23)cc1 | -8.98% |
| CCCN(CCC)CCCNC(=S)Nc1ccc2nc(N3CCCC3)cc(C)c2c1 | -3.41% |
| CCOc1cc2[nH]c(=S)n(Cc3ccc(C(=O)NCCCN(CC)CC)cc3)c(=O)c2cc1OCC | 0.443% |
| CCOC(=O)c1c(NC(=O)c2ccc(S(=O)(=O)N3CCOCC3)cc2)sc2c1CCN(C(C)C)C2 | -3.25% |
| COc1cccc2sc3cc(NCC[C@@H]4CCCN4C)ccc3c(=O)c12 | 2.12% |
| CCNC(=O)c1cc2c(=O)n3cccc(C)c3nc2n(CCc2ccccc2)c1=N | -8.42% |
| COc1ccc(CCNC(=O)c2cc3c(=O)n4cccc(C)c4nc3n(CCCN3CCOCC3)c2=N)cc1 | -5.54% |

| Compound | activity change, negative = growth inhibition |
| --- | --- |
| CCN(CC)CCN1C(=O)c2cccc3cc(N)cc(c23)C1=O | 5.41% |
| N=c1c(C(=O)NCCN2CCOCC2)cc2c(=O)n3ccccc3nc2n1CCc1ccccc1 | 10.1% |
| CCOC(=O)c1cnc2c(CC)cccc2c1NCCCN1CCOCC1 | 2.46% |
| Cc1nc2oc3c(=O)[nH]cnc3c2c2c1COC(C)(C)C2 | 10.6% |
| CN1CCN(c2ccc(CNC(=O)C3Cc4c(-c5ccc(Cl)cc5)ccnc4O3)cc2)CC1 (stereo not given) | 5.92% |
| COc1cc2nc(Nc3ccc(F)cc3)nc(N)c2cc1OC | 14.2% |
| COc1ccccc1NC(=O)Cn1nnc2sc3c(c2c1=O)CC(C)(C)OC3 | 3.04% |
| CCCC(c1nnnn1Cc1ccc(OC)cc1)N1CCN(c2ccccc2)CC1 (stereo not given) | 11.4% |
| CCN(CC)CC(O)c1ccc2ccc3ccc(O)cc3c2c1 (stereo not given) | -4.8% |
| CN1CCCC1CCNc1ccc2c(=O)c3ccccc3oc2c1 (stereo not given) | 6.49% |
| CCN(CC)CC(=O)Nc1cccc2c1C(=O)c1ccccc1C2=O | 7.08% |
| Cc1cccn2c(=O)c3cc(C#N)c(=O)n(CCCN4CCOCC4)c3nc12 | 0.151% |
| Cc1ccc2nc3c(c(N)c2c1)CCN3C | 4.96% |
| CCCN(CCC)CCCNC(=O)c1cc2c(=O)[nH]c3ccccc3c2s1 | 0.356% |
| CCOC(=O)c1c(NC(C)=O)sc2c(O)c(CN3CCN(CC)CC3)ccc12 | 4.29% |
| Nc1c(C(=O)NCCN2CCOCC2)c2nc3ccccc3nc2n1-c1ccccc1 | 7.11% |
| CCCCN(CC)CCCNC(=S)Nc1ccc2nc(N3CCN(CC)CC3)cc(C)c2c1 | -2.93% |
| Cc1cc(N2CCN(C)CC2)nc2ccc(NC(=S)NCCN3CCc4ccccc4C3)cc12 | -6.89% |
| COc1ccc2c(c1)c1ncn(CCN3CCCCC3)c(=O)c1n2C | 3.69% |
| COc1ccccc1Nc1c2ccccc2nc2ccccc12 | -3.7% |
